# The supplement of paper PMC7156485
# Test system: TDF
# Assay: H1.0 immunofluorescence intensity relative to DMSO (% of DMSO); higher = stronger H1.0 induction, active = 120 or more
# Settings: concentration: 10 µM; 24 h
# How it was run: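 Using 384-well plates with 800 cells per well in RPMI plus 10% FBS, HCC1569 and TDF cells were exposed to compounds at 10 µM, in triplicate, for 24 h at 37 °C. Imaging of six fields per well at ×10 followed H1.0 and DAPI staining. The reported quantity, H1.0 nuclear intensity or cell number, is a median of replicates given as percent of the plate control, and HCC1569 values were smoothed for positional effects.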
# 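Further: TDF is a line of transformed human dermal fibroblasts of mesenchymal origin.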
row,Compound,H1.0 immunofluorescence intensity
1,CC(N)Cc1c[nH]c2ccc(OCc3cccs3)cc12.Cl (centres undefined),87.9 (inactive)
2,O=C(O)CCCc1ccc(N(CCCl)CCCl)cc1 [Chlorambucil],97.1 (inactive)
3,Cc1[nH]c2ccc(Cl)cc2c1C1=CCNCC1.Cl,107 (inactive)
4,"CCCCCC=CCC=CCC=CCCCCCCC(=O)NCCO [Anandamide (20:3,n-6)]",102 (inactive)
5,COc1cc2c(c3oc4cccc(O)c4c(=O)c13)C1C=COC1O2 (centres undefined) [Sterigmatocystin],96.5 (inactive)
6,CC1CCC2N(C1)CC1C3CC4C(CC(=O)C5CC(O)CCC54C)C3CCC1C2(C)O (centres undefined) [Imperialine],97.1 (inactive)
7,CC(NC(C)(C)C)C(=O)c1cccc(Cl)c1 (centres undefined) [Amfebutamone],97.2 (inactive)
8,CC12C(=O)OC(=O)C1(C)C1CCC2O1 (centres undefined) [Cantharidin],210 (active)
9,Br.Br.CN(C)CCN(C)CCc1ccc(Cl)c(Cl)c1,102 (inactive)
10,COc1ccc2c(c1)N1C(C=C(C)C)OOC(C)(C)CC3C1C2C(O)C1(O)C(=O)N2CCCC2C(=O)N31 (centres undefined) [Verruculogen],96.9 (inactive)
11,Cc1nc(-c2ccc(-c3ccc(C(=O)N4CCc5cc6c(cc54)C4(CCN(C)CC4)CO6)cc3)c(C)c2)no1.Cl,114 (inactive)
12,COc1ccc(C(=O)N2CCCC2=O)cc1 [Aniracetam],92.7 (inactive)
13,NC(=O)CN1CCCC1=O [Piracetam],92 (inactive)
14,NC(=S)NN=Cc1coc2ccccc2c1=O.[Cl][Cu][Cl],105 (inactive)
15,COc1cc2c(cc1O)CCNC2C (centres undefined) [Salsoline],91 (inactive)
16,C=C1C2CC3(C1O)C1CC4C5(C)CCC(O)C4(C1N(CC)C5)C3CC2=O (centres undefined) [Songorine],90 (inactive)
17,CCN(CC)C(=O)NC1CC2c3cccc4[nH]cc(c34)CC2N(C)C1 (stereo not drawn) [R(+)-Terguride],91.9 (inactive)
18,CC1Cc2cc3c(cc2C(c2ccc(N)cc2)=NN1)OCO3 (centres undefined),103 (inactive)
19,Br.COC1CC=C2CCN3CCC4=C(CC(=O)OC4)C23C1 (stereo not drawn) [Dihydro-beta-erythroidine hydrobromide],91.6 (inactive)
20,CC(=O)OC1CC2CCC3C(CCC4(C)C3CC([N+]3(C)CCCCC3)C4OC(C)=O)C2(C)CC1[N+]1(C)CCCCC1.[Br-].[Br-] (centres undefined) [Pancuronium bromide],98.8 (inactive)

row,Compound,H1.0 immunofluorescence intensity
1,COc1ccc2c(c1OC)C(=O)OC2C1c2cc3c(cc2CCN1C)OCO3 (centres undefined),90.5 (inactive)
2,C#CCN(C)C(C)Cc1ccccc1.Cl [(R)-(-)-Deprenyl.HCl],97.8 (inactive)
3,Cl.N[C@@H](CCl)C(=O)O [beta-Chloro-L-alanine hydrochloride],92.7 (inactive)
4,CC1CCCC(O)CCCCCc2cc(O)cc(O)c2C(=O)O1 (centres undefined),91.8 (inactive)
5,CCN(CC)c1ncnc2c1ncn2C1OC(COP(=O)([O-])OP(=O)([O-])C(Br)(Br)P(=O)([O-])O)C(O)C1O.[Na+].[Na+].[Na+] (centres undefined),92.6 (inactive)
6,CN(C)C1C(=O)C(C(N)=O)=C(O)C2(O)C(=O)C3=C(O)c4c(O)cccc4C(C)(O)C3CC12 (centres undefined) [Tetracycline],101 (inactive)
7,CN1C2CC(OC(=O)C(CO)c3ccccc3)CC1C1OC12 (centres undefined) [Scopolamine],94.4 (inactive)
8,C1CCC(NC2CCCCC2)CC1,93.9 (inactive)
9,N#CC(C#N)=Cc1ccc([N+](=O)[O-])c(O)c1 [Tyrphostin AG 126],102 (inactive)
10,NC(=O)CN1CC(O)CC1=O (centres undefined) [Oxiracetam],89.7 (inactive)
11,CCC1CN2CCc3cc(OC)c(OC)cc3C2CC1CC1NCCc2cc(OC)c(OC)cc21.Cl.Cl (centres undefined) [Emetine dihydrochloride hydrate],114 (inactive)
12,CN(C)C(=O)Oc1cccc([N+](C)(C)C)c1.COS(=O)(=O)[O-],97.7 (inactive)
13,CC(N)C(=O)OC(C)(C)Cc1ccc(Cl)cc1.Cl (centres undefined) [Alaproclate hydrochloride],88.2 (inactive)
14,CCCCCN(C)CCC(O)(P(=O)([O-])O)P(=O)(O)O.[Na+],89.4 (inactive)
15,CC1Cc2c(Cl)cc(C(=O)NC(Cc3ccccc3)C(=O)O)c(O)c2C(=O)O1 (centres undefined) [Ochratoxin A],103 (inactive)
16,CC(CCc1ccccc1)NC(C)C(O)c1ccc(O)cc1.Cl (centres undefined) [Nylidrin hydrochloride],92.4 (inactive)
17,Br.COC(=O)C1=CCCN(C)C1,89.8 (inactive)
18,COc1cc(CC(C)N)c(OC)cc1I.Cl (racemic),91.3 (inactive)
19,CN1CCC23CCCCC2C1Cc1ccc(O)cc13.O=C(O)C(O)C(O)C(=O)O [Dextrorphan D-tartrate],93.1 (inactive)
